Source: PubChem BioAssay (Tox21)
Calls of active or inactive are those of the source. Calls follow the shape of the dose curve; as a rule, active = well fitted curve in the direction sought with a large enough effect in the repeat runs; inconclusive = weak or mixed curves; inactive = flat fitted curve, though single readings scatter.

Assay: qHTS assay to test for compound auto fluorescence at 460 nm (blue) in HEK293 cell free culture (AID 720681)
Conditions: cell-free medium, autofluorescence 405/460 nm (blue); series mostly up to 46 µM; fluorescence, % of fluorescent control: at the top concentration
Description: U.S. Tox21 Program National Center for Advancing Translational Sciences [NCATS] NIH Chemical Genomics Center [NCGC] U.S. Environmental Protection Agency [EPA] National Institutes of Environmental Health Sciences [NIEHS] National Toxicology Program [NTP] U.S. Food and Drug Administration [FDA] Tox21 Assay Overview: Compound auto fluorescence often interferes with screening of the compound library against various biological targets and signaling pathways. Some of these compounds may have fluorophoric properties. Such properties may interfere with the assay outputs resulting in false positives and/or negatives. To decrease such complications and ensure the compound activities are relevant in terms of biological response, the Tox21 10K compound library was screened for auto fluorescence. From the fluorophores used as reporter signals in our screening assays, the auto fluorescence equivalencies of compounds against three fluorophores have been evaluated: Triamterene, Fluorescein and Rose Bengal sodium for blue, green and red fluorescence, respectively. The fluorescence intensities were measured using Excitation/Emission wavelengths at 405/460nm, 485/535nm and 540/590nm for blue, green and red labels, respectively. This assay includes the blue fluorescence data.
Tox21 Assay Protocol Summary: 5 uL of culture medium (DMEM containing 10% FBS) per well was dispensed into black wall/clear bottom 1536-well plates using a Multidrop Combi Dispenser (ThermoFisher Scientific, Waltham, MA). After 23 nL compound or DMSO vehicle was transferred into assay plate by a pintool work station (Kalypsys, San Diego, CA), fluorescence intensities in the assay plates were measured by an Envision (PerkinElmer, Shelton, CT) plate reader using three labels for measuring blue, green and red fluorescence at […] 460, 535 and 590nm respectively.
% is scaled to controls: 0 for no effect and ±100 for the full control effect.

SMILES	fluorescence, % of fluorescent control	outcome
Nc1ccccc1S(=O)(=O)O	0.144% [at 91.3 µM] (inactive)	
N=C(N)c1ccc2cc(OC(=O)c3ccc(N=C(N)N)cc3)ccc2c1	4.38% (inactive)	
COC(=O)c1cc(C(=O)OC)cc(S(=O)(=O)O)c1	0.141% [at 91.3 µM] (inactive)	
CCCCC/C=C\CCC=O	0.0463% [at 91.3 µM] (inactive)	
CCOC(=O)[C@H](CCc1ccccc1)N[C@@H](C)C(=O)N1[C@H](C(=O)O)C[C@@H]2CCC[C@@H]21	-0.0676% (inactive)	
CC(C)c1cc2c(cc1S(=O)(=O)O)[C@@]1(C)CCC[C@@](C)(C(=O)O)[C@@H]1CC2	0.0819% (inactive)	
Cc1cc2c(cc1S(N)(=O)=O)S(=O)(=O)CCC2	-0.0122% [at 18.6 µM] (inactive)	
CC(=O)N(CC(O)CO)c1c(I)c(C(=O)NCCO)c(I)c(C(=O)NCC(O)CO)c1I (stereo not given)	-0.0253% (inactive)	
CC(C)(c1ccc(O)cc1)c1ccc(O)cc1		inactive
CC(C)=CCCC(C)CC(=O)O (stereo not given)	-0.125% [at 91.3 µM] (inactive)	
C[C@H](NC(CCc1ccccc1)C(=O)O)C(=O)N1CCC[C@H]1C(=O)O (stereo not given in full)	-0.14% (inactive)	
CC(=O)c1ccccc1O	-0.0353% [at 91.3 µM] (inactive)	
C/C=C(\C)C#N	-0.0457% [at 91.3 µM] (inactive)	
O=c1cc(-c2ccccc2)oc2ccccc12		inactive
ClC(Cl)(Br)Br	0.0313% [at 91.3 µM] (inactive)	
Cc1c(O)cccc1O	0.0455% [at 95.7 µM] (inactive)	
CCn1nc(C(=O)O)c(=O)c2cc3c(cc21)OCO3	0.22% [at 18.6 µM] (inactive)	
CCOC(=O)c1ccc(C)cc1	-0.161% [at 91.3 µM] (inactive)	
C=C1CC[C@H]2C[C@@H]1C2(C)C	0.151% [at 91.3 µM] (inactive)	
Brc1c(NC2=NCCN2)ccc2nccnc12	0.117% (inactive)	

SMILES	fluorescence, % of fluorescent control	outcome
CCCN(CCC)CCc1cccc2c1CC(=O)N2	-0.0096% (inactive)	
CC(C)(O)C(=O)c1ccccc1	0.0706% [at 91.3 µM] (inactive)	
CCCN1CCCC[C@H]1C(=O)Nc1c(C)cccc1C	-0.0273% (inactive)	
OCCOc1ccc(OCCO)cc1	0.0024% [at 95.7 µM] (inactive)	
O=C(O)CNC(=O)c1ccc([N+](=O)[O-])cc1	0.0612% [at 91.3 µM] (inactive)	
CCCCC(CC)COC(=O)c1ccccc1O (stereo not given)	0.0706% (inactive)	
CCOC(=O)CC(C)=O	-0.0382% [at 91.3 µM] (inactive)	
CO/N=C(/C(=O)N[C@@H]1C(=O)N2C(C(=O)OCOC(=O)C(C)(C)C)=C(C)CS[C@H]12)c1csc(N)n1	-0.0901% (inactive)	
CCCC(=O)O[C@]1(C(=O)CO)CC[C@H]2[C@@H]3CCC4=CC(=O)CC[C@]4(C)[C@H]3[C@@H](O)C[C@@]21C	-0.0876% (inactive)	
CCO/C([O-])=N/c1c[n+](N2CCOCC2)no1	-0.0953% [at 18.6 µM] (inactive)	
CC(=O)CC(C)C	0.953% [at 91.3 µM] (inactive)	
OC1CCCCC1c1ccccc1 (stereo not given)	-0.0669% [at 91.3 µM] (inactive)	
O=c1cc(CO)occ1O		inactive
c1ccc(CC2=NCCN2)cc1	-0.134% [at 18.6 µM] (inactive)	
CN(C(=O)c1c(O)c2ccccc2n(C)c1=O)c1ccccc1	0.0405% (inactive)	
CC(C)NCC(O)c1ccc(NS(C)(=O)=O)cc1 (stereo not given)		inactive
CC/C=C\CCOC(C)=O	0.0998% [at 91.3 µM] (inactive)	
CS(=O)(=O)O	-0.058% [at 91.3 µM] (inactive)	
COC(=O)CCSCCC(=O)OC	-0.0972% [at 91.3 µM] (inactive)	
CN1CCN(c2cc3c(cc2F)c(=O)c(C(=O)O)cn3-c2ccc(F)cc2)CC1	0.0639% (inactive)	
